Assay results: PubChem BioAssay (EPA / NIEHS)
Calls of active or inactive are those of the source. Rule for the calls: active = hit-call score of the fitted dose curve at least 0.9, where 1 is the maximum; inactive = score below 0.9.

How the values were obtained:
Conditions in all cases: mRNA level, 48 h; actives raise or lower the signal
[1] = read-out: Glutathione S-Transferase (GSTA2), GSTA2 (gene 2939); experiment: LTEA_HepaRG_GSTA2: Life Technologies and Expression Analysis (LTEA) Assay for Glutathione S-Transferase (GSTA2) using HepaRG (AID 2283497)
Outline: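 Differentiated human HepaRG cells were exposed in duplicate for 48 h in serum-free induction medium, 8 points from 100 uM top in half-log steps, 0.5% DMSO. GSTA2 mRNA was measured by TaqMan qRT-PCR, normalized to ACTB, GAPDH and POLR2A; bidirectional fit versus DMSO.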

[2] = read-out: Glutamate-cysteine ligase catalytic (GCLC), GCLC (gene 2729); experiment: LTEA_HepaRG_GCLC: Life Technologies and Expression Analysis (LTEA) Assay for Glutamate-cysteine ligase catalytic (GCLC) using HepaRG (AID 2283498)
Outline: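 Differentiated HepaRG cells exposed 48 h in serum-free induction medium, eight-point half-log series topping at 100 uM in 0.5% DMSO, duplicates. GCLC mRNA by qRT-PCR normalized to ACTB, GAPDH and POLR2A, fitted bidirectionally versus DMSO.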

[3] = read-out: growth arrest and DNA damage 45 (GADD45G), GADD45G (gene 10912); experiment: LTEA_HepaRG_GADD45G: Life Technologies and Expression Analysis (LTEA) Assay for growth arrest and DNA damage 45 (GADD45G) using HepaRG (AID 2283499)
Outline: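 Differentiated human HepaRG cells, 48 h post-plating, exposed 48 h in serum-free induction medium to 8 half-log concentrations (top 100 uM, 0.5% DMSO) in duplicate. GADD45G mRNA measured by Fluidigm TaqMan qRT-PCR, normalized to ACTB, GAPDH, POLR2A; bidirectional fit versus DMSO.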

[4] = read-out: Glutamate-cysteine ligase regulatory (GCLM), GCLM (gene 2730); experiment: LTEA_HepaRG_GCLM: Life Technologies and Expression Analysis (LTEA) Assay for Glutamate-cysteine ligase regulatory (GCLM) using HepaRG (AID 2283500)
Outline: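 Differentiated HepaRG cells exposed 48 h in serum-free induction medium to eight half-log concentrations up to 100 uM (0.5% DMSO). GCLM mRNA by TaqMan qRT-PCR, normalized to ACTB, GAPDH and POLR2A; bidirectional fit versus DMSO.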

[5] = read-out: Glutathione S-transferase M3 (GSTM3), GSTM3 (gene 2947); experiment: LTEA_HepaRG_GSTM3: Life Technologies and Expression Analysis (LTEA) Assay for Glutathione S-transferase M3 (GSTM3) using HepaRG (AID 2283501)
Outline: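 Differentiated human HepaRG cells were exposed in duplicate for 48 h in serum-free induction medium, 8 points from 100 uM top in half-log steps, 0.5% DMSO. GSTM3 mRNA was measured by TaqMan qRT-PCR, normalized to ACTB, GAPDH and POLR2A; bidirectional fit versus DMSO.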

[6] = read-out: Heat shock 70 kDa protein 1 (HSPA1A), gene 3303; experiment: LTEA_HepaRG_HSPA1A: Life Technologies and Expression Analysis (LTEA) Assay for Heat shock 70 kDa protein 1 (HSPA1A) using HepaRG (AID 2283502)
Outline: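 Human HepaRG cells in serum-free induction medium were exposed in duplicate for 48 h to 8 half-log concentrations, highest 100 uM, in 0.5% DMSO. HSPA1A mRNA read by TaqMan qRT-PCR, normalized to ACTB, GAPDH, POLR2A, fitted bidirectionally against DMSO.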

[7] = read-out: Hypoxia-inducible factor 1-alpha (Homo sapiens) (UniProt Q16665); experiment: LTEA_HepaRG_HIF1A: Life Technologies and Expression Analysis (LTEA) Assay for Hypoxia-inducible factor 1 (HIF1A) Trancription factor using HepaRG (AID 2283503)
Outline: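 Differentiated HepaRG cells in serum-free induction medium exposed 48 h, in duplicate, to 8-point half-log series from 100 uM in 0.5% DMSO. HIF1A mRNA measured by TaqMan qRT-PCR, normalized to ACTB/GAPDH/POLR2A, fitted bidirectionally versus DMSO.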

[8] = read-out: 3-Hydroxy-3-Methylglutaryl-CoA Synthase 2 (HMGCS2), HMGCS2 (gene 3158); experiment: LTEA_HepaRG_HMGCS2: Life Technologies and Expression Analysis (LTEA) Assay for 3-Hydroxy-3-Methylglutaryl-CoA Synthase 2 (HMGCS2) using HepaRG (AID 2283504)
Outline: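 Human HepaRG cells in serum-free induction medium were exposed in duplicate for 48 h to 8-point half-log series from 100 uM top in 0.5% DMSO. HMGCS2 mRNA measured by TaqMan qRT-PCR, normalised to ACTB, GAPDH, POLR2A; bidirectional fit versus DMSO.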

[9] = read-out: HGF (gene 3082); experiment: LTEA_HepaRG_HGF: Life Technologies and Expression Analysis (LTEA) Assay for Hepatocyte Growth Facto (HGF) using HepaRG (AID 2283505)
Outline: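 Differentiated HepaRG cells in serum-free induction medium exposed 48 h in duplicate, 8 half-log concentrations from 100 uM in 0.5% DMSO. HGF mRNA by qRT-PCR, normalised to ACTB, GAPDH, POLR2A; bidirectional fitting.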

[10] = read-out: Insulin Like Growth Factor 1 (IGF1), IGF1 (gene 3479); experiment: LTEA_HepaRG_IGF1: Life Technologies and Expression Analysis (LTEA) Assay for Insulin Like Growth Factor 1 (IGF1) using HepaRG (AID 2283506)
Outline: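 Differentiated HepaRG cells in serum-free induction medium, exposed 48 h in duplicate to 8 half-log concentrations up to 100 uM in 0.5% DMSO. IGF1 mRNA by Fluidigm qRT-PCR, normalised to ACTB, GAPDH and POLR2A.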

[11] = read-out: Intercellular Adhesion Molecule 1 (ICAM1), ICAM1 (gene 3383); experiment: LTEA_HepaRG_ICAM1: Life Technologies and Expression Analysis (LTEA) Assay for Intercellular Adhesion Molecule 1 (ICAM1) using HepaRG (AID 2283507)
Outline: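 Differentiated human HepaRG cells in serum-free induction medium exposed 48 h in duplicate to 8 half-log concentrations (top 100 uM, 0.5% DMSO). ICAM1 mRNA quantified by TaqMan qRT-PCR, normalized to ACTB, GAPDH and POLR2A; bidirectional fitting versus DMSO.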

[12] = read-out: Insulin-like growth factor-binding protein 1 (IGFBP1), IGFBP1 (gene 3484); experiment: LTEA_HepaRG_IGFBP1: Life Technologies and Expression Analysis (LTEA) Assay for Insulin-like growth factor-binding protein 1 (IGFBP1) using HepaRG (AID 2283508)
Outline: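 HepaRG cells, plated 48 h then switched to serum-free induction medium, exposed in duplicate for 48 h to 8-point half-log series from 100 uM in 0.5% DMSO. mRNA measured by qRT-PCR, normalized to ACTB/GAPDH/POLR2A; bidirectional fit versus DMSO.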

[13] = read-out: Interleukin 6 (IL6), IL6 (gene 3569); experiment: LTEA_HepaRG_IL6: Life Technologies and Expression Analysis (LTEA) Assay for Interleukin 6 (IL6) using HepaRG (AID 2283509)
Outline: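 HepaRG cells exposed in duplicate for 48 h to eight half-log concentrations, top 100 uM, in 0.5% DMSO serum-free induction medium. mRNA measured by qRT-PCR, normalized to ACTB, GAPDH and POLR2A. Bidirectional fit versus DMSO.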

[14] = read-out: Interleukin 6 Receptor (IL6R), IL6R (gene 3570); experiment: LTEA_HepaRG_IL6R: Life Technologies and Expression Analysis (LTEA) Assay for Interleukin 6 Receptor (IL6R) using HepaRG (AID 2283510)
Outline: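 Differentiated HepaRG cells, plated 48 h, then exposed in duplicate for 48 h in serum-free induction medium to 8 half-log concentrations (top 100 uM, 0.5% DMSO). IL6R mRNA measured by TaqMan qRT-PCR, normalized to ACTB/GAPDH/POLR2A; bidirectional fit vs DMSO.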

[15] = read-out: Potassium channel subfamily K member 1 (KCNK1), KCNK1 (gene 3775); experiment: LTEA_HepaRG_KCNK1: Life Technologies and Expression Analysis (LTEA) Assay for Potassium channel subfamily K member 1 (KCNK1) using HepaRG (AID 2283511)
Outline: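 Differentiated HepaRG cells, 48 h exposure in serum-free induction medium with 0.5% DMSO; 8 concentrations, half-log from 100 uM, duplicate. KCNK1 mRNA by qRT-PCR, normalized to ACTB, GAPDH, POLR2A; bidirectional fit vs DMSO.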

[16] = read-out: Keratin 19 (KRT19), KRT19 (gene 3880); experiment: LTEA_HepaRG_KRT19: Life Technologies and Expression Analysis (LTEA) Assay for Keratin 19 (KRT19) using HepaRG (AID 2283512)
Outline: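 Differentiated HepaRG cells in serum-free induction medium, exposed 48 h in duplicate to 8 half-log concentrations up to 100 uM in 0.5% DMSO. KRT19 mRNA by qRT-PCR, normalized to ACTB, GAPDH, POLR2A; bidirectional fit vs DMSO.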

[17] = read-out: JUN Transcription Factor, JUN (gene 3725); experiment: LTEA_HepaRG_JUN: Life Technologies and Expression Analysis (LTEA) Assay for JUN Transcription Factor using HepaRG (AID 2283513)
Outline: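 HepaRG cells, 48 h post-plating, exposed 48 h in serum-free induction medium to 8-point half-log series (top 100 uM, 0.5% DMSO), duplicate; mRNA by qRT-PCR (TaqMan, Fluidigm), normalized to ACTB/GAPDH/POLR2A; bidirectional fit vs DMSO.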

[18] = read-out: Lipase C (LIPC), LIPC (gene 3990); experiment: LTEA_HepaRG_LIPC: Life Technologies and Expression Analysis (LTEA) Assay for Lipase C (LIPC) using HepaRG (AID 2283514)
Outline: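 HepaRG cells, 48 h after plating, treated in duplicate for 48 h in serum-free induction medium over 8 half-log concentrations from 100 uM, 0.5% DMSO. LIPC mRNA by TaqMan qRT-PCR normalized to ACTB/GAPDH/POLR2A; bidirectional fit versus DMSO.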

[19] = read-out: Lipoprotein lipase (LPL), LPL (gene 4023); experiment: LTEA_HepaRG_LPL: Life Technologies and Expression Analysis (LTEA) Assay for Lipoprotein lipase (LPL) using HepaRG (AID 2283515)
Outline: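 Differentiated HepaRG cells, plated 48 h, then exposed 48 h in serum-free induction medium to 8 concentrations (top 100 uM, half-log steps) in 0.5% DMSO, duplicate. LPL mRNA measured by qRT-PCR, normalized to ACTB, GAPDH and POLR2A.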

[20] = read-out: MicroRNA 122 (MIR122), gene 406906; experiment: LTEA_HepaRG_MIR122: Life Technologies and Expression Analysis (LTEA) Assay for MicroRNA 122 (MIR122) using HepaRG (AID 2283516); note: the transcript read is the microRNA miR-122
Outline: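 Differentiated human HepaRG cells in serum-free induction medium exposed 48 h to 8 half-log concentrations from 100 uM in 0.5% DMSO, duplicate. MIR122 quantified by Fluidigm TaqMan qRT-PCR, normalised to ACTB, GAPDH, POLR2A; fold change fitted bidirectionally versus DMSO.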

Measured: outcome

Chain of Hypoxia-inducible factor 1-alpha (Homo sapiens) (Q16665 whole entry, looked up): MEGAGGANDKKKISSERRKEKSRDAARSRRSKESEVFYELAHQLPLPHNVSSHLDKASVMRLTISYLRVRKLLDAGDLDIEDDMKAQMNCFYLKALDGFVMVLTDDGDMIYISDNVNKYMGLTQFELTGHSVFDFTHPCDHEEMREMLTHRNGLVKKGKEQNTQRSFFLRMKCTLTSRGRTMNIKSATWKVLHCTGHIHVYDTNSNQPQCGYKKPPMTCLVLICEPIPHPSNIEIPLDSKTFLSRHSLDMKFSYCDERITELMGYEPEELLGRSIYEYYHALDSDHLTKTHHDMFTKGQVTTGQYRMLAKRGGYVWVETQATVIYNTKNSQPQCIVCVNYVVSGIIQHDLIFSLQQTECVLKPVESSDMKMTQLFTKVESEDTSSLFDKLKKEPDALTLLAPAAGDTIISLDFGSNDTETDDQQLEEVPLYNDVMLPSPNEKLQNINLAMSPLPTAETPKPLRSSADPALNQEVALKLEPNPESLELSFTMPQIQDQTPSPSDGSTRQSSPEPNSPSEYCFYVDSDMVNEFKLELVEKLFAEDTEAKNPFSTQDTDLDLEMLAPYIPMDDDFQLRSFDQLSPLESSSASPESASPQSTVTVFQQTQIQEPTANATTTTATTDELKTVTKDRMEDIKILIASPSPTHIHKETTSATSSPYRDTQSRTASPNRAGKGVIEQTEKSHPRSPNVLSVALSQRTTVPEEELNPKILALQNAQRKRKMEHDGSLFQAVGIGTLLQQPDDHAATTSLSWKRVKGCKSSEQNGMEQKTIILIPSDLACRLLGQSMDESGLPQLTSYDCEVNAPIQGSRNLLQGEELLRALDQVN

CCCCCCCCCCCCCCCCCC(=O)O
inactive: [1] | [2] | [3] | [4] | [5] | [6] | [7] | [8] | [9] | [10] | [11] | [12] | [13] | [14] | [15] | [16] | [17] | [18] | [19] | [20]

CCNc1cccc(C)c1
inactive: [1] | [2] | [3] | [4] | [5] | [6] | [7] | [8] | [9] | [10] | [12] | [13] | [14] | [15] | [16] | [17] | [18] | [19] | [20]

FC(F)(F)C(F)(F)C(F)(F)C(F)(F)C(F)(F)C(F)(F)CCI
inactive: [1] | [2] | [3] | [4] | [5] | [6] | [7] | [8] | [9] | [10] | [12] | [13] | [14] | [15] | [16] | [17] | [18] | [19]
